Source: ChEMBL document CHEMBL3988442, “University of Dundee, Small-Polar-MMV Screening Library” (2021)
Among all 53,000 compounds or so, about 900 (1.7%) showed an effect of 50% or more. This is one part of a sample in which strong results are shown more often than they occur.

Tested on: Mycobacterium tuberculosis
Experiment: Cornell - Phenotypic assay to identify agents that inhibit growth of Mycobacterium tuberculosis
Type: functional
Design: scale not given: direction of the effect not stated beside the values
Conditions: 10 mM as filed; unlikely as a test dose

First: Cc1ccc(CN2CC[C@H]3C[C@@H](c4nc(C5CC5)cs4)O[C@@H]3C2)o1
Second: Cc1ccc(CN2CC[C@H]3C[C@H](c4nc(C5CC5)cs4)O[C@@H]3C2)o1
The “Percent Effect” value of the first is lower: 40.45% for the first, 67.24% for the second.

Compared with `Cc1cc(CN2CC[C@H]3C[C@@H](c4nc(C5CC5)cs4)O[C@@H]3C2)no1`, `Cn1cc(N2CCCC(SCc3nc(C4CC4)no3)C2=O)cn1` (configuration not stated) is lower in “Percent Effect” value: 0.1287% for the first, -5.692% for the second.

Compared with `Cn1nc(-c2cccc(Cl)c2)c(Br)c1C(=O)O`, `Cc1nn(C)cc1C(=O)Nc1cccc(CN2CCC(CO)CC2)c1` is lower in “Percent Effect” value: 24.18% for the first, -50.57% for the second.

Going from `O=C(Nc1ccccc1OCc1ccccn1)NC1CCOCC1` to `O=C(Nc1ccccc1OCCc1ccccn1)NC1CCOCC1`, the “Percent Effect” value falls from 30.18% to -20.67%.

Going from `c1ccc(COc2ccccc2NC2CCOCC2)nc1` to `O=C(c1cnco1)N1CCC(Cc2cccc3ncccc23)CC1`, the “Percent Effect” value falls from 50.88% to -21.16%.

Going from `Cc1ccn(-c2ccccc2NCc2cccnc2)n1` to `c1cncc(CNc2ccccc2-c2nn[nH]n2)c1`, the “Percent Effect” value rises from -17.76% to 72.98%.

Going from `COc1cc(NCc2ccncc2)c(-c2nn[nH]n2)cc1OC` to `COc1cc(NCc2cccnc2)c(-c2nn[nH]n2)cc1OC`, the “Percent Effect” value falls from 96.19% to -25.93%.

Going from `COc1ccncc1NCc1ccsc1` to `OCc1ccc(Cl)c(NCc2cccnc2)c1`, the “Percent Effect” value rises from -60.05% to -14.09%.

Going from `Cc1nnc(NCc2ccc(Cl)cc2)o1` to `COc1cc(NCc2ccc(Cl)cc2)c(-c2nn[nH]n2)cc1OC`, the “Percent Effect” value rises from 21.04% to 107.2%.

Going from `COc1cc(CNc2ccc(Cl)cc2)ccc1OCC(=O)O` to `COc1ccccc1OCCN(C)c1cc(C)nc(N)n1`, the “Percent Effect” value rises from -3.069% to -1.717%.

First: CC(=O)N1CCCN(C(=O)NCCNc2cnccn2)CC1
Second: CCCS(=O)(=O)N1CCN(c2ccnc(N3CCCC3)n2)CC1
The “Percent Effect” value of the first is higher: 8.364% for the first, -0.1963% for the second.

Compared with `CCOCc1cnc2n1CCN(C(=O)c1ccccc1)C2C` (configuration not stated), `CCC1c2cccn2CCN1C(=O)c1ccc2nonc2c1` (configuration not stated) is higher in “Percent Effect” value: -22.66% for the first, 10.7% for the second.

Compared with `C[C@@H]1CN(c2nc3c(cc2C(N)=O)CCC3)CC[C@@]1(O)C1CCC1`, `NC(=O)C1CCCN1C(=O)c1cc(C2CC2)nc2ccc(F)cc12` (configuration not stated) is lower in “Percent Effect” value: 6.158% for the first, -27.79% for the second.

Compared with `Cn1nc(CNS(=O)(=O)Cc2ccccc2F)c2c1CCCC2`, `Cc1nc[nH]c1CN1CCCN(c2nc3ccccc3s2)CC1` is lower in “Percent Effect” value: 24.49% for the first, 3.174% for the second.

First: CCc1c(C)nc2cc(C3CCN(Cc4ccc(F)cc4)C3)nn2c1O (configuration not stated)
Second: Cc1nc[nH]c1CN1CCCC12CCN(c1nc3ccccc3s1)CC2
The “Percent Effect” value of the first is lower: -30.4% for the first, -4.142% for the second.

First: O=C(O)C(F)(F)F.O=C([C@@H]1CCO[C@@H]2CCN(Cc3ccsc3)C[C@@H]21)N1CCCC1
Second: COCCC1COC2(CCN(C(=O)c3ccncc3)CC2)C1.O=C(O)C(F)(F)F (configuration not stated)
The “Percent Effect” value of the first is higher: 13.31% for the first, -13.79% for the second.

Going from `CCCS(=O)(=O)N1CCC(NC(=O)c2cc(CC)c(C)s2)CC1` to `CCCS(=O)(=O)N1CCN(c2ccnc(N3CCCCC3)n2)CC1`, the “Percent Effect” value rises from -14.58% to 50.94%.

First: COCC(=O)N1CCN(S(=O)(=O)c2cccs2)[C@H]2CS(=O)(=O)C[C@H]21
Second: Cc1cc2c(=O)n(CC(=O)N3CCn4cccc4C3C(C)C)cnc2s1 (configuration not stated)
The “Percent Effect” value of the first is lower: 5.268% for the first, 56.81% for the second.

Going from `Cc1cc(NCCO)nc2[nH]nc(N)c12` to `Cc1cc(NCc2ccco2)nc2[nH]nc(N)c12`, the “Percent Effect” value rises from 15.94% to 73.02%.

Compared with `Cc1cc2[nH]c(O)nc2cc1NCc1ccccc1`, `Cc1cc(NCc2ccccc2)nc2[nH]nc(N)c12` is higher in “Percent Effect” value: 38.01% for the first, 99.95% for the second.

First: CNc1c(NCc2ccco2)c(=O)c1=O
Second: NS(=O)(=O)c1cccnc1NCc1ccco1
The “Percent Effect” value of the first is lower: -73.54% for the first, 9.166% for the second.

First: Cc1nc(CCNC(=O)NC(C)c2ccc3c(c2)OCCO3)cs1 (configuration not stated)
Second: Cc1cc(NC(=O)C(c2cccc(F)c2)N2CCOCC2)sn1 (configuration not stated)
The “Percent Effect” value of the first is higher: -7.5% for the first, -15.26% for the second.

First: N#CC1COCCN1C(=O)c1cccc2cc[nH]c12 (configuration not stated)
Second: O=C(c1cnco1)N1CCC(Cc2ccc3ncccc3c2)CC1
The “Percent Effect” value of the first is higher: 15.8% for the first, 9.774% for the second.

Going from `CN(C)S(=O)(=O)N1CCN(c2ccnc(N3CCCCC3)n2)CC1` to `CN(C)S(=O)(=O)N1CCN(c2ccnc(N3CCCC3)n2)CC1`, the “Percent Effect” value falls from 38.93% to 12.56%.

First: CS(=O)(=O)N1CCN(c2ccnc(N3CCCC3)n2)CC1
Second: CS(=O)(=O)N1CCN(c2ccnc(N3CCCCC3)n2)CC1
The “Percent Effect” value of the first is lower: 7.415% for the first, 63% for the second.

Going from `COC(=O)c1cccc(CN(C)C(C)c2ccccn2)c1` (configuration not stated) to `CCC(C)NC(=O)Cn1ccc2sc(C)cc2c1=O` (configuration not stated), the “Percent Effect” value falls from 21.51% to 17.39%.

First: OC1(CN2CCC(Cc3ncccn3)CC2)CCOCC1
Second: O=C(c1cnco1)N1CCC(Cc2cnc3ccccc3c2)CC1
The “Percent Effect” value of the first is lower: -20.94% for the first, 64.83% for the second.

First: c1ccc(-n2ncc(CN3CCCC(Cn4cncn4)C3)n2)cc1 (configuration not stated)
Second: Cn1cc(CN2CCCC23CCN(c2nc4ccccc4s2)CC3)cn1
The “Percent Effect” value of the first is lower: 2.145% for the first, 13.88% for the second.

Compared with `Cc1cc2c(=O)n(CCOCCO)cnc2s1`, `CCCC1c2cccn2CCN1C(=O)Cn1cnc2sc(C)cc2c1=O` (configuration not stated) is higher in “Percent Effect” value: 14.22% for the first, 53.74% for the second.

Compared with `CCC1c2ccc(C)n2CCN1C(=O)Cn1cnc2sc(C)cc2c1=O` (configuration not stated), `Cc1cc(C(=O)N2CCN(c3nc4ccccc4s3)CC2)no1` is lower in “Percent Effect” value: 27.93% for the first, -60.39% for the second.

Going from `Cc1nc2ccccn2c1CC(=O)N[C@@H]1CC[C@@H](N2CCCC2)[C@@H]1O` to `Cc1nc(CN2CCCC23CCN(c2nc4ccccc4s2)CC3)co1`, the “Percent Effect” value rises from 13.48% to 53.88%.

First: O=C(c1cc(-n2cccn2)ccn1)N(CC1CCC1)CC(F)(F)F
Second: c1ccc2sc(N3CCC4(CCCN4Cc4ncc[nH]4)CC3)nc2c1
The “Percent Effect” value of the first is lower: 16.8% for the first, 60.65% for the second.

Going from `Cc1cc(C)c2[nH]c(=O)c(CN3CCCC4(C3)CN(C)C(=O)O4)cc2c1` (configuration not stated) to `Cc1cc(C)c2[nH]c(=O)c(CN3CCCC(O)(CO)C3)cc2c1` (configuration not stated), the “Percent Effect” value falls from 65.13% to 23.96%.

With `Cc1cc(C)c2[nH]c(=O)c(CN3CCC(O)(CN(C)C)C3)cc2c1` (configuration not stated) the “Percent Effect” value was 15.85%.
